Source: PubChem BioAssay AID1851 (National Center for Advancing Translational Sciences (NCATS), 2009)
Screen size: about 16,000 compounds; about 5,100 (32%) were called active. Inconclusive results (about 25%) are left out. Calls follow the shape of the dose curve; as a rule, active = well fitted curve in the direction sought with a large enough effect; inconclusive = small, poorly fitted or top-dose-only effect, or effect the other way; inactive = no such curve, though single readings can be large or run the other way. This is one part of the list.

biological target: Cytochrome P450 3A4 (Homo sapiens) (UniProt P08684); test: Cytochrome panel assay with activity outcomes; settings: recombinant CYP, pro-luciferin dealkylation, luminescence, p450-cyp3a4; series mostly up to 57.1 µM; activity, negative = inhibition: at the top concentration
Sequence (P08684 whole entry, looked up): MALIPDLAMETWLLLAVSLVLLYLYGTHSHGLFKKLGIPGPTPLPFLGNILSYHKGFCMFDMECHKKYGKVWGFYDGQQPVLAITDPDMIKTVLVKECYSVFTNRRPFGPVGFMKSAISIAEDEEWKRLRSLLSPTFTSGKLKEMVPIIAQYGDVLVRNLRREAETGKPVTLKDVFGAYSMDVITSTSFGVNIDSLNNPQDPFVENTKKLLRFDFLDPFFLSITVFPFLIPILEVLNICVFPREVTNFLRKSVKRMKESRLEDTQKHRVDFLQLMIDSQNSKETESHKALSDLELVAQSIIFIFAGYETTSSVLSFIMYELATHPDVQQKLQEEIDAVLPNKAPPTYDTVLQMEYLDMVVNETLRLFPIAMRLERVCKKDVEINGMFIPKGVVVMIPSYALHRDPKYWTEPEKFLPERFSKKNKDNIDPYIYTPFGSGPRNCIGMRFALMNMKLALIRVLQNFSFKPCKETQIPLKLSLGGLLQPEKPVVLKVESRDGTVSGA
% is scaled to controls: 0 for no effect and ±100 for the full control effect.

AC50, active:
COc1cccc(-c2cncnc2NCc2ccc(OC)cc2OC)c1 0.501 µM
O=C(c1cnccn1)N1CCC2(CCCN(c3cccc(-c4ccccc4)c3)C2)CC1 2 µM
CC(=O)c1ccc(N2CCC(c3cc(-c4ccc(Cl)cc4Cl)n[nH]3)CC2)c([N+](=O)[O-])c1 12.6 µM
COc1ccc2nc(C)cc(SCC(=O)Nc3c(C)cc(C)cc3C)c2c1 2.51 µM
CCC(Sc1nc(C)cc(=O)[nH]1)C(=O)Nc1nc2c(s1)CCCC2 (stereo unspecified) 14.1 µM
Cc1ccc(S(=O)(=O)N[C@H]2COC(=O)C/C=C\[C@H](C)[C@@H](NS(=O)(=O)c3ccc(C)cc3)COC(=O)C/C=C\[C@@H]2C)cc1 3.98 µM
N#C/C(=C/c1ccc(N2CCCC2)c([N+](=O)[O-])c1)c1nc2ccccc2[nH]1 2.82 µM
COc1cccc(-c2cncnc2NCc2ccccc2)c1 0.316 µM
C=CCn1c(SCC(=O)Nc2ncc(Cc3ccc(Br)cc3)s2)nnc1-c1ccncc1 1.41 µM
COc1cc(NC(=S)Nc2ccc(S(=O)(=O)N3CCOCC3)cc2)cc(OC)c1OC 15.8 µM
COc1ccc(CNc2ccnc(-c3c(C)noc3C)n2)c(OC)c1 2.51 µM
Cc1cc(OCCn2cc(/C(N)=N/O)c3ccccc32)ccc1Cl 11.2 µM
COc1ccccc1CNC(=O)CCCn1c(=O)c2ccccc2n(CC(=O)NC2CCCC2)c1=O 4.47 µM
Cc1ccc(SCC(=O)NNC(=O)C2CCCCC2)cc1 7.94 µM
Cc1ccc(C(=O)N/C(=C\c2ccc(Br)cc2)c2nc(=S)[nH][nH]2)cc1 22.4 µM
CC(=O)Oc1ccc2ccccc2c1C(NC(=O)Cc1ccccc1)c1ccc(Cl)cc1 (stereo unspecified) 8.91 µM
CCOC(=O)C1CN(S(=O)(=O)c2cccc(C(F)(F)F)c2)c2cc(CC(=O)OC)ccc2O1 (stereo unspecified) 5.01 µM
COc1ccc(-n2c(=O)c(C)nc3cnc(Oc4ccccc4)nc32)cc1 15.8 µM
COc1cc(/C=N/NC(N)=O)c(Br)cc1OCC(=O)Nc1ccccc1C 3.55 µM
CN(C)S(=O)(=O)c1cc([N+](=O)[O-])ccc1N1CCCCCC1 12.6 µM
O=C(c1cccc(F)c1)N1CCC[C@@]2(CCN(c3cccc(-c4ccccc4)c3)C2)C1 7.94 µM
COc1cc2c(cc1OC)CN(C(=S)Nc1ccccc1)CC2 12.6 µM
Cc1ccc(C(=O)N/C(=C\c2ccc([N+](=O)[O-])cc2)C(=O)NCCc2ccccc2)cc1 0.282 µM
COc1ccc(C(=O)N/C(=C/c2cccs2)C(=O)NCCCn2ccnc2)cc1OC 1.58 µM
Nc1ccc(-c2sc(N)nc2-c2ccccc2)cc1 10 µM
O=C(CSc1ccc(Cl)cc1)Nc1cccc(-c2nc3ncccc3o2)c1 12.6 µM
O=C(c1sc2ccccc2c1Cl)N1CCN(c2ccc(F)cc2)CC1 14.1 µM
O=C1CCCN1CC(CN1CCOCC1)Sc1nnnn1-c1ccccc1 (stereo unspecified) 15.8 µM
Cc1cccc(CNc2nc(-c3cccnc3)nc3ccccc23)c1 1 µM
COn1c(SCc2ccc(C)cc2C)nc2ccccc2c1=O 12.6 µM
c1ccc(CNc2ncncc2-c2cccnc2)cc1 1.26 µM
COC(=O)c1c(NC(=O)CC2Nc3ccccc3NC2=O)sc(C)c1C (stereo unspecified) 3.55 µM
COCCn1c(=O)c(-c2cccs2)nc2cnc(OC)nc21 10 µM
COc1ccc(Br)cc1/C=C/C(=O)Nc1c(C)cccc1C 4.47 µM
Cc1cccc(C)c1NC(=O)/C(C#N)=C/c1cccs1 20 µM
C[C@@H](C(=O)Nc1ccc2ccccc2c1)[C@H]1C[C@]1(C)[C@H](NC(=O)OCc1ccccc1)c1ccccc1 2.51 µM
COc1ccc2[nH]cc(CCNc3nc(-c4ccoc4)nc4ccccc34)c2c1 3.16 µM
O=C1CCC(c2ccc(-n3ccnc3)cc2)=NN1 1.58 µM
O=C(NCc1cn(-c2ccccc2)nc1-c1ccccc1)c1cc([N+](=O)[O-])cc([N+](=O)[O-])c1 2.51 µM
COc1ccccc1CCn1c(=O)c(-c2cc(F)cc(F)c2)nc2cncnc21 0.398 µM
CC(C)Cn1c(=O)n(C)c(=O)c2[nH]cnc21 3.98 µM
CN(CCc1ccccn1)Cc1ccc(Cl)cc1Cl 7.94 µM
CCC(=O)c1ccc(OCc2ccc(C(=O)OC)cc2)c(OC)c1 4.47 µM
C/C(=C\C(=O)c1ccc(Br)cc1)NCc1ccc2c(c1)OCO2 2.51 µM
O=C1C=C(NCCc2cc(Br)c(O)c(Br)c2)C(=O)c2ncccc21 3.16 µM

AC50, inactive:
Nc1ncnc2c1cnn2-c1ccccc1

activity, negative = inhibition, inactive:
O=c1c(C=Nc2ccc(Oc3ccccc3)cc2)c[nH]n1-c1cccc(Cl)n1 -25.6%
CN1CCCN(C2C3CC4CC(C3)CC2C4)CC1 (stereo unspecified) -0.38%
O=C(c1ccccc1)c1nn(-c2ccccc2)c(=O)cc1C(F)(F)F 32.3%
CC(C)NC(=O)CC(=O)N/N=C/c1ccc(F)cc1 -0.68%
CC(=O)/C(=N\N=C(N)N)c1ccccc1 -6.08% [at 11.4 µM]
CC(C)(C)C(=O)[C@H]1[C@H](c2ccccc2)[C@@]2(N=C(c3ccccc3)OC2=O)C2c3ccccc3C=NN21 (stereo partly specified) -20.3% [at 2.29 µM]
O=C(O)/C=C1\NC(=O)c2ccccc21 -4.69%
Cc1cc[n+](CC(=O)Nc2cc(C(F)(F)F)ccc2Cl)cc1 -3.03%
COCC(=O)N1CCC2(CC1)CN(Cc1cc(C(F)(F)F)cc(C(F)(F)F)c1)C2 -17%
O=C(NCCCN1CCN(Cc2ccccc2)CC1)C1CCN(S(=O)(=O)N2CCCC2)CC1 -24.6%
NC(=O)CNC(=O)[C@@H]1CC2(CC(c3ccc(Cl)cc3)=NO2)CN1C(=O)c1ccccc1 (stereo partly specified) 16.2% [at 2.29 µM]
CCOc1ccc(NC(=O)c2nnn(CC(=O)Nc3ccccc3OC)c2N)cc1 10.2%
Cn1cccc1C(=O)N1CCC2(CCCN(c3ncccn3)C2)CC1 -4.9%
CN(Cc1cnc2nc(N)nc(N)c2n1)c1ccc(C(=O)N[C@H](CCC(=O)O)C(=O)O)cc1 1.58% [at 25.6 µM]
COC(=O)N1CCC2(CCN(C(=O)Nc3ccccc3)CC2)CC1 18.1%
CC1=N/C(=C\c2ccc([N+](=O)[O-])cc2)C(=O)N1c1ccc(Cl)cc1 15.2%
Cc1ccc(NC(=O)c2cc(NC(=O)CCCC(=O)O)ccc2Cl)cc1Cl -16.3%
NC(=O)Nn1c(CCC(=O)O)ccc1-c1ccc(F)cc1 -12.8%
COc1ccc2[nH]cc(C=O)c2c1 -9.85%
CCc1ccc(N2C(=O)c3ccc4c5c(ccc(c35)C2=O)CC4)cc1 8.28%
CCCNC1CCS(=O)(=O)C1 (stereo unspecified) -7.29%
Cc1ccc(C)n1C(Cc1ccccc1)C(=O)O (stereo unspecified) -6.07%
CC(C)C(NC(=O)OCc1ccccc1)C(=O)O (stereo unspecified) 2.93%
COc1ccccc1-c1c(C)oc2c(CN3CCN(CCO)CC3)c(O)ccc2c1=O 3.63%
CC(=O)N(C)c1nnc(-c2cnccn2)s1 -0.972%
CCNC(=O)c1ccc(-n2nc(C)cc2-c2ccccc2)cc1 -28.7%
CCOC(=O)c1ccccc1NC(=O)CSc1cccc[n+]1[O-] -12.9%
CC(C)(C)CNC(CO)C12CC3CC(CC(C3)C1)C2 (stereo unspecified) -5.44%
O=C(NNc1nc2ccccc2s1)C1CC1 -5.94%
COC(=O)c1ccc(NC(C)=O)o1 -12.1%
CSc1nc(C)c(CCOC(=O)c2ccccc2)c(=O)[nH]1 -7.57%
Cc1cc(=O)c2cc(Cl)ccc2[nH]1 -16.9%
CCn1c(SCC(=O)OC)nc2sc3c(c2c1=O)CCC3 -18.1%
COc1cccc(Nc2ncc3nc(-c4cccs4)c(=O)n(Cc4cccs4)c3n2)c1 -24%
N#Cc1c(-c2ccc(Cl)cc2)nc2n(c1=O)CCCS2 -15.8%
CC1(C)OC(=O)C(=CNCC(O)c2ccccc2)C(=O)O1 (stereo unspecified) 20.4% [at 11.4 µM]
Cc1cnc(CNc2cc(-c3ccoc3)ncn2)cn1 -21.4%
O=C(Nc1cccc(Cl)c1Cl)c1snnc1-c1ccccc1 13.9%
NCCNc1ncnc2ccc(Cl)cc12 -27.5% [at 11.4 µM]
CCOC(=O)c1c(NC(=O)c2ccc(N3CCOCC3)c([N+](=O)[O-])c2)sc(C)c1C -1.99%
O=C1CN2CCN(CC2)CC(=O)Nc2ccc(cc2)S(=O)(=O)c2ccc(cc2)NC(=O)CN2CCN(CC2)CC(=O)Nc2ccc(cc2)S(=O)(=O)c2ccc(cc2)N1 -29.8% [at 11.4 µM]
O=C(N/N=C/c1cccc([N+](=O)[O-])c1)c1cc2c(ccc3ccccc32)o1 -7.91% [at 2.29 µM]
CCCC[C@H](CC)CN1CN(C[C@@H](CC)CCCC)CC(C)(N)C1 -17.4% [at 25.6 µM]
CCS(=O)(=O)N1CCC(C(=O)NCc2cccnc2)CC1 -2.97% [at 2.29 µM]
O=C(NC1(C(F)(F)F)C(=O)Nc2c1c(=O)[nH]c(=O)n2-c1ccc(F)cc1)c1cccnc1 (stereo unspecified) 10.8%
CC1(C)N=C(N)N=C(N)N1CCCCc1ccccc1 -18.8% [at 11.4 µM]
Nc1ncnc2c1ncn2C[C@@H](O)C(=O)O 1.58% [at 11.4 µM]
O=C(Nc1cccn2ncnc12)c1ccc(Cl)cc1Cl -10.8%
CC(=O)OC[C@@H]1O[C@H](C/C=N\OC[C@@H](O)[C@H]2O[C@H]3OC(C)(C)O[C@H]3[C@@H]2O)C=C[C@@H]1OC(C)=O -11.1% [at 11.4 µM]
CCOC(=O)c1c(O)[nH]c(=O)c(CC)c1C -7.96% [at 11.4 µM]
